Screening results: PubChem BioAssay, National Center for Advancing Translational Sciences (NCATS)
Only a selection was taken, and hits are over-represented in it overall.
Pf Dd2 growth: qHTS Primary assay for Inhibitors of Plasmodium falciparum Dd2 growth in vitro; AID 1347417, 2020; 120,000 compounds, 4.3% hits; Potency, µM (highest dose often 28.9 µM), actives largely listed as inhibitors; P. falciparum Dd2 growth, SYBR Green, 72 h; active = well fitted inhibition curve with a large enough effect; also: nearly all actives have a fitted effect of over 65% in size
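Infected erythrocytes (Dd2, 0.3% parasitemia, 2.5% hematocrit final) are added to compound in RPMI-1640/Albumax II medium, grown 72 h at 37C in low oxygen, then lysed with saponin/Triton-X containing SYBR Green and read by fluorescence.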
Hits are given with their value; ! = not confirmed by another sample.

For COc1ccc(-c2nnc(C[C@@H]3C[C@@H](C(C)C)[C@H](CNCc4ccncc4)C=C3C)o2)cc1 the results were Pf Dd2 growth 3.98µM.
For COCCCNC(=O)c1c(C)oc2c1CN(Cc1ccc(F)cc1)CC2 the results were Pf Dd2 growth inactive.
Cc1c(C)n(Cc2ccc(F)cc2)c2ccc(C(=O)N3CCN(c4ccc(Cl)cc4)CC3)cc12 was read as Pf Dd2 growth inactive.
CN1C(=O)CC(C(=O)O)C12CCN(Cc1cn(C)nc1-c1ccccc1)CC2 (configuration not stated) was read as Pf Dd2 growth inactive.
Screening COC(=O)[C@@H]1Cc2c([nH]c3ccccc23)[C@H]2C[C@@H](NC(C)C)C[C@@H](c3ccc(C)cc3)N21 returned Pf Dd2 growth inactive.
For COC[C@@H]1CN(C(=O)c2ccc3ncccc3c2)C[C@H]1c1ccccn1 the results were Pf Dd2 growth inactive.
Screening CS(=O)(=O)N1CCn2c(nnc2C2CCNCC2)C1 returned Pf Dd2 growth inactive.
CCOC(=O)C1CCN(C(=O)C2CCc3nc(N4CCN(C(C)=O)CC4)sc3C2)CC1 (configuration not stated) was read as Pf Dd2 growth inactive.
`CS(=O)(=O)N1CC2(CCN(CC3CC3)C2)Cc2ccccc21` (configuration not stated) gave Pf Dd2 growth inactive.
`O=C(NC1CCCC1)N1CCC2(C1)C(=O)N(CCc1ccccc1)c1ccccc12` (configuration not stated) gave Pf Dd2 growth 7.9µM!.
Screening COc1cccc(-c2cc(C(=O)O)cc(S(=O)(=O)NC(C)C)c2)c1 returned Pf Dd2 growth inactive.
Screening CC(C)NC[C@H]1O[C@@H](CO)[C@@H](O)[C@H]1N1CCN(c2ccccn2)CC1 returned Pf Dd2 growth inactive.
For COc1ccc(C(=O)Nc2ccc3nc(N4CCC(C)CC4)cc(C)c3c2)cc1 the results were Pf Dd2 growth inactive.
`O=C(CCC1CCCN(C(=O)Cc2c[nH]c(=O)[nH]c2=O)C1)Nc1ccccc1F` (configuration not stated) gave Pf Dd2 growth inactive.
For Cc1nccc(-c2ccccc2)c1C(=O)N1CCOCC1CC(=O)N(C)C (configuration not stated) the results were Pf Dd2 growth inactive.
Screening O=C(NC1CCCC1)c1c(OCC2CC2)cc(=O)n2c1CCOCC2 returned Pf Dd2 growth inactive.
`Cc1cccc(-n2ccnc2SCC(=O)Nc2ccc(F)cc2F)c1C` gave Pf Dd2 growth inactive.
`COc1ccc(NC(=O)c2cnn(-c3ccc(F)cc3F)c2C2CCN(C(=O)OC(C)(C)C)CC2)cc1Cl` gave Pf Dd2 growth 7.9µM.
OC(c1nc(Nc2ccc(Cl)cc2)n[nH]1)C1CC1 (configuration not stated) was read as Pf Dd2 growth inactive.
`CCc1nc2c(c(-c3ccc(OC)cc3)n1)CCN(C(=O)c1ccccc1OC)CC2` gave Pf Dd2 growth inactive.
`COc1cccc(N2C(=O)NC(=NC3CCCC3)C23CCN(CC2CCCCC2)C3)c1` (configuration not stated) gave Pf Dd2 growth 10µM.
For CC1=C[C@@H](CNC(=O)Cn2cnnn2)[C@H](C(C)C)C[C@H]1Cc1nc2ccc(C)cc2[nH]1 the results were Pf Dd2 growth inactive.
Screening COc1cccc(CNC(=O)Cn2c(C)cc3nc4n(c(=O)c32)CCCCC4)c1 returned Pf Dd2 growth inactive.
For O=C(O)c1ccc(-c2ncc3cnc(-c4cccc(F)c4)cn23)cc1 the results were Pf Dd2 growth inactive.
`CCC(=O)N1CCC(Oc2ncccc2C(=O)N(C)C)C1` (configuration not stated) gave Pf Dd2 growth inactive.
CCN1CCN(C2(C(=O)NCCc3ccccc3)Cc3ccccc3C2)CC1 was read as Pf Dd2 growth 5µM.
For Cc1ccc(C)c(S(=O)(=O)NCCn2c(C)cnc2C2CCC2)c1 the results were Pf Dd2 growth inactive.
Cc1cccc(NC(=O)N2CCCC(Cn3cnc4cccnc43)C2)c1C (configuration not stated) was read as Pf Dd2 growth inactive.
For CCOC(=O)C1CCN(Cc2ccccc2OCC(O)CN(C)C2CCCCC2)CC1 (configuration not stated) the results were Pf Dd2 growth 10µM.
`CCc1ccc(NC(=O)CC2C(=O)N(c3ccc(C)cc3)C(=O)N2C2CCCC2)cc1` (configuration not stated) gave Pf Dd2 growth 11µM.
Screening CC(C)c1noc(-c2cn(C3CCN(C(=O)c4ccc(C#N)cc4)C3)nn2)n1 (configuration not stated) returned Pf Dd2 growth inactive.
`O[C@@H]1C[C@@H](c2nc(-c3ccc(OC(F)(F)F)cc3)no2)N(C2CCOCC2)C1` gave Pf Dd2 growth inactive.
For CC1=C[C@@H](CNC(=O)c2ccco2)[C@H](C(C)C)C[C@H]1CC(=O)NCc1ccccn1 the results were Pf Dd2 growth inactive.
COc1ccccc1CCC(=O)N1CCC(Cc2nncn2C)CC1 was read as Pf Dd2 growth inactive.
For Cc1ccccc1C(=O)N1CCC2(CC1)CN(c1ncccn1)CC2CO (configuration not stated) the results were Pf Dd2 growth inactive.
O=C(C1CCCCC1)N1CC[C@H](c2nc3ccc(C(F)(F)F)cc3[nH]2)C1 was read as Pf Dd2 growth inactive.
CCc1ccc(CN2CC3ON=C(C(=O)O)C3C2)cc1 (configuration not stated) was read as Pf Dd2 growth inactive.
Screening COCCCNC(=O)N1CCC2(CC1)CN(Cc1ccc(OC)cc1)C2=O returned Pf Dd2 growth inactive.
O=C(C[C@@H]1CCNC[C@@H]1Cc1cc(-c2ccccc2)on1)NCc1cccs1 was read as Pf Dd2 growth inactive.
Cc1nn(Cc2ccccc2)c(C)c1[C@@H]1C=C[C@@H](NC(=O)CSCC(=O)O)C1 was read as Pf Dd2 growth inactive.
O=C(Cc1ccncc1)N1CC(F)(F)C[C@H]1c1nc(C2CC2)no1 was read as Pf Dd2 growth inactive.
COc1ccc(-c2nnc(C[C@@H]3C[C@@H](C(C)C)[C@H](CO)C=C3C)o2)cc1 was read as Pf Dd2 growth 10µM.
Screening Cc1nn(-c2ccc(C(F)(F)F)cc2)c(C)c1[C@@H]1C=C[C@@H](NC(=O)Nc2ccccc2)C1 returned Pf Dd2 growth 11µM.
`Cc1n[nH]c(C)c1-c1nc2c([nH]1)CNCC2` gave Pf Dd2 growth inactive.
CCc1noc(-c2cn(C3CCN(C(=O)c4cccc(C)c4)CC3)nn2)n1 was read as Pf Dd2 growth inactive.
COc1ncccc1-c1csc(CN2CCCC(C)(NC(C)=O)C2)c1 (configuration not stated) was read as Pf Dd2 growth inactive.
`Cc1csc(S(=O)(=O)N2CCOC(CCc3ccccc3)C2)c1` (configuration not stated) gave Pf Dd2 growth inactive.
COc1ccc(CN2CCCCC23Cc2ccccc2CN(C(C)=O)C3)cc1 (configuration not stated) was read as Pf Dd2 growth inactive.
For COc1ccc(-c2cc(-c3ccncc3)c3cncn3c2)cc1 the results were Pf Dd2 growth 11µM.
For COc1ncccc1-c1cc(C(=O)N(C)CCN(C)C)c2c(c1)ncn2C the results were Pf Dd2 growth inactive.
O=C(Nc1cc(Cl)cc(Cl)c1)c1ccc(F)c(S(=O)(=O)N2CCCC2)c1 was read as Pf Dd2 growth inactive.
Screening COCc1cc(C)nc2sc(C(=O)Nc3ccccc3O)c(N)c12 returned Pf Dd2 growth 8.9µM.
O=C(Nc1cc(Cl)cc(Cl)c1)c1ccc(F)c(S(=O)(=O)N2CCc3ccccc32)c1 was read as Pf Dd2 growth 8.91µM.
For CCc1noc(-c2cccn3c(CNC(=O)c4ccc(F)cc4)nnc23)n1 the results were Pf Dd2 growth inactive.
